Screening results: PubChem BioAssay, National Center for Advancing Translational Sciences (NCATS)
Only a selection was taken, and hits are over-represented in it overall.
Methyltransferases: Primary Screen for Target Class Profiling of Small Molecule Inhibitors of Methyltransferases. purified enzyme, MTase-Glo SAH luminescence; hits give low values. calls only at 40 µM. hit rate 3.9% among 25,000. AID 1745853, 2022; call rule not given here
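Each enzyme was assayed with SAM and its substrate. SAH formation detected by MTase-Glo luminescence; single-point 40 uM screen[…].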
Each line names hits and unclear results; the compound was inactive in the other large screens; ! = repeats disagree.

CNC1CCC(N(Cc2cccc(-c3ccncc3)c2)C(=O)c2sc3c(F)ccc(F)c3c2Cl)CC1 (configuration not stated)	Methyltransferases active!
COc1ccc(CCNC(=O)c2cc3n(n2)CC(C)(C(=O)NCc2ccc(F)cc2)N(C)C3=O)cc1OC (configuration not stated)	none
CN1C(=O)c2cc(C(=O)NCCN3CCCCC3)nn2CC1(C)C(=O)NC1CCCCCC1 (configuration not stated)	none
Cn1c2c(c3ccccc31)C(C(=O)NCc1ccccc1)N(c1ccccc1Cl)C(=O)CS2 (configuration not stated)	none
O=C(CCc1nnc2n(Cc3ccc(F)cc3)c(=O)c3ccccc3n12)N1CCN(c2ccccc2)CC1	none
C/C(=N\N=C(N)N)c1cc(NC(=O)CCCCCCCCC(=O)Nc2cc(/C(C)=N/N=C(N)N)cc(/C(C)=N/N=C(N)N)c2)cc(/C(C)=N/N=C(N)N)c1	Methyltransferases active
CC1CCC(NC(=O)C2(C)Cn3c(nc4ccccc43)C(=O)N2Cc2cccc(Cl)c2)CC1 (configuration not stated)	none
COc1ccc(CN2C(=O)c3cc4oc(C)cc4n3CC2(C(=O)NC2CCCCCC2)c2ccccc2)cc1 (configuration not stated)	none
Cn1c(=O)c2ccc(C(=O)NC3CCCC3)cc2n2c(=O)n(CC(=O)NCc3ccc(Cl)cc3)nc12	none
CC(C)CCn1c(=O)c2ccccc2n2c(=O)n(CC(=O)N3CCN(c4ccc(F)cc4)CC3)nc12	none
Cc1ccc(-c2n[nH]n3c2nc(=O)c2ccc(C(=O)NCc4ccc(Cl)cc4)cc23)cc1	none
CC1(C(=O)NC2CCCCCC2)Cn2c(c(-n3cccc3)c3cc(F)ccc32)C(=O)N1Cc1cccs1 (configuration not stated)	none
CC1CC(C)CN(C(=O)Cn2c(=O)oc3cc(S(=O)(=O)N4CC(C)CC(C)C4)ccc32)C1 (configuration not stated)	none
CCCSCCCN1C(=O)c2cc3sccc3n2CC1(C)C(=O)NC1CCCCCCC1 (configuration not stated)	none
Cc1ccc2c(c1)c(=O)[nH]c1c(C(=O)NCc3ccc4c(c3)OCO4)sc(=S)n12	Methyltransferases active
Cc1cc2c(cc3n2CC(C)(C(=O)NC2CCCCCC2)N(CCCc2ccccc2)C3=O)o1 (configuration not stated)	none
CCOC(=O)c1oc2cc3sc(N4CCCCC4)nc3cc2c1C	none
CN1CCc2cccc3c2C1Cc1ccc(O)c(O)c1-3 (configuration not stated)	Methyltransferases active
COC(=O)c1cc2n(n1)CC(C)(C(=O)NC1CCCCCC1)N(c1ccc(Cl)cc1)C2=O (configuration not stated)	none
CC(C)CCn1c(=O)c2ccccc2n2c(CCC(=O)NCCCN3CCOCC3)nnc12	none
CC(C)CCNC(=O)C1(C)Cn2nc(C(=O)NCCc3ccco3)cc2C(=O)N1C (configuration not stated)	none
CC1CCN(c2cc(NC(=O)c3ccccc3)ncn2)CC1	none
CC(C)c1cccc2c(-c3ccccc3)cc(-c3ccc(-c4ccc(C(=O)O)cc4)[nH]3)nc12	Methyltransferases active
CC1(C(=O)NC2CCCC2)Cn2c(cc3sccc32)C(=O)N1Cc1cccc(F)c1 (configuration not stated)	none
CC1CCN(C(=O)CCc2nnc3n(Cc4ccc(Cl)cc4)c(=O)c4ccccc4n23)CC1	none
CC1(C(=O)NC2CCCC2)Cn2cnc(C(=O)Nc3cccc(Cl)c3)c2C(=O)N1C1CC1 (configuration not stated)	none
CN1CCc2cc(NC(=O)Nc3cccnc3)ccc21	none
CN(CCCOc1ccc(Cc2ccccc2)cc1)CCC(=O)O	none
CCOCCCN1C(=O)c2cc3ccc(OC)cc3n2CC1(C)C(=O)NC1CCCCC1 (configuration not stated)	none
C=C1CC2OC(=O)C(COC)C2C(OC(=O)/C(C)=C\C)CC2(C)OC1=CC2=O (configuration not stated)	none
CC1(C(=O)NC2CCCCCCC2)Cn2c(cc3sccc32)C(=O)N1c1cccc(F)c1 (configuration not stated)	none
CC1(C(=O)NC2CCCCC2)Cn2nc(-c3ccco3)cc2C(=O)N1c1ccc(F)cc1 (configuration not stated)	none
CNC(=O)[C@H]1O[C@@H](n2cnc3c(NCc4ccc(N)c(I)c4)ncnc32)[C@H](O)[C@@H]1O	none
CCOC(=O)c1cc2n(n1)CC(C)(C(=O)NCCOC)N(c1ccc(OCC)cc1)C2=O (configuration not stated)	none
CC(C)(C)c1cc2n(n1)CC(C)(C(=O)NC1CCCCC1)N(CCCc1ccccc1)C2=O (configuration not stated)	none
CCCC1c2cccn2CCN1C(=O)NCCCOC (configuration not stated)	none
